This note sets out measurements from PubChem BioAssay (Tox21).

Where “and” joins values, the source holds several entries; their conditions need not be identical. Identical values can stand only once. Records with an inconclusive call do not appear. Some structures have more than one record in an assay (separate samples or runs), and their calls can disagree. Calls of active or inactive are those of the source. Unless noted, calls come from the whole dose curve; as a rule, active = well fitted curve in the direction sought with a large enough effect in the repeat runs; inconclusive = weak or mixed curves; inactive = no such curve, though single readings can be large; an effect the other way counts as inactive or inconclusive.

Assay [1] concerns the target Peroxisome proliferator-activated receptor delta (Homo sapiens) (UniProt Q03181). The experiment in a line: qHTS assay to identify small molecule agonists of the peroxisome proliferator-activated receptor delta (PPARd) signaling pathway (AID 743212; calls by dose curve). The method in brief: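 Tox21 library screened in GeneBLAzer PPARd UAS-bla HEK293H cells. After compound treatment at 37 C, a FRET-based beta-lactamase substrate was applied for 2 h and fluorescence recorded.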
(In general: In qHTS, concentration-response curves come from the screen itself.)

Assay [2] shares this target. The experiment in a line: qHTS assay to identify small molecule antagonists of the peroxisome proliferator-activated receptor delta (PPARd) signaling pathway (AID 743215; active = well fitted inhibition curve with a large enough effect in the signal ratio in the repeat runs, not every such curve was filed as active; the % refers to the signal ratio;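 note: cells stimulated with agonist L165041 at 300 nM final during compound exposure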; note: potency is the fitted concentration of half-maximal effect). The method in brief:
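Screen format: qHTS, antagonist mode. HEK293H PPARd-bla cells received compound and 300 nM L165041 (final), 17 h, 37 C. Beta-lactamase detected via FRET substrate fluorescence, 2 h, room temperature.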

The target in assay [3] is Bile acid receptor (Homo sapiens) (UniProt Q96RI1). The experiment in a line: qHTS assay to identify small molecule antagonists of the farnesoid-X-receptor (FXR) signaling pathway (AID 743217; active = well fitted inhibition curve with a large enough effect in the signal ratio in the repeat runs, not every such curve was filed as active; the % refers to the signal ratio). Summed up: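 Quantitative HTS, beta-lactamase reporter format: FXR-UAS-bla HEK 293T cells co-treated 16 h at 37 °C with compounds and 50 uM final chenodeoxycholic acid, then read by B/G FRET fluorescence.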
Chain of Bile acid receptor (Homo sapiens) (Q96RI1 whole entry, looked up): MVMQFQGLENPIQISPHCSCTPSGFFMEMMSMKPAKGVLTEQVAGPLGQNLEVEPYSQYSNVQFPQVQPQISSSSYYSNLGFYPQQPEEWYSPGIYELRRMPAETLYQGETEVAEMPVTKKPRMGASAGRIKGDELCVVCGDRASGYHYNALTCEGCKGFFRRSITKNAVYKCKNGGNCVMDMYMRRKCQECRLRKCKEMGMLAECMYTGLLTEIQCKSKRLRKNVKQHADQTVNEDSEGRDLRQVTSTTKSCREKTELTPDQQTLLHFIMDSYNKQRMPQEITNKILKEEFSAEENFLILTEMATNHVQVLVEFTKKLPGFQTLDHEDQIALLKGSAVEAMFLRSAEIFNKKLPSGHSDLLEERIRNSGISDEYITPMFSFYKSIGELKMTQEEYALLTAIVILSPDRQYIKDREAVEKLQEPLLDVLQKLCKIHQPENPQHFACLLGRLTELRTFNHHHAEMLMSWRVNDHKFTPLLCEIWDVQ

A short description of assay [4]: qHTS assay to identify small molecule agonists of the farnesoid-X-receptor (FXR) signaling pathway - cell viability counter screen (AID 743218). Note: nearly all actives have a fitted effect of over 45% in size. Note: potency is the fitted concentration of half-maximal effect. The method in brief:
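Same-well cytotoxicity check on FXR-UAS-bla HEK 293T cells: 5 h attachment, 16 h compound at 37 C, CellTiter-Glo luminescence read at room temperature after 30 min.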

The target of assay [5] is Bile acid receptor (Homo sapiens) (UniProt Q96RI1). The experiment in a line: qHTS assay to identify small molecule agonists of the farnesoid-X-receptor (FXR) signaling pathway (AID 743220; active = well fitted activation curve with a large enough effect in the signal ratio in the repeat runs, not every such curve was filed as active; the % refers to the signal ratio). The method in brief: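 FXR-UAS-bla HEK 293T cells carrying a UAS-driven beta-lactamase reporter were plated for 5 h at 37C/5% CO2, then exposed to DMSO-dissolved Tox21 10K compounds for 16 h at 37C. A LiveBLAzer B/G FRET substrate was loaded for 2 h at room temperature before fluorescence reading.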

Assay [6] can be described thus: qHTS assay to identify small molecule antagonists of the farnesoid-X-receptor (FXR) signaling pathway - cell viability counter screen (AID 743221; active = well fitted cell-killing curve with a large enough effect in the repeat runs, not every such curve was filed as active; note: nearly all actives have a fitted effect of over 50% in size; note: potency is the fitted concentration of half-maximal effect). Summed up:
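HEK 293T FXR-bla cells, 5 h pre-incubation; compound + CDCA 50 uM final, 16 h, 37 C; beta-lactamase FRET read first, then CellTiter-Glo luminescence, 30 min RT.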

The target in assay [7] is Vitamin D3 receptor (Homo sapiens) (UniProt P11473). The experiment in a line: qHTS assay to identify small molecule antagonists of the vitamin D receptor (VDR) signaling pathway (AID 743223; active = well fitted inhibition curve with a large enough effect in the signal ratio in the repeat runs, not every such curve was filed as active; the % refers to the signal ratio; note: potency is the fitted concentration of half-maximal effect). The method in brief: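 Beta-lactamase reporter read-out: FRET substrate fluorescence after 2 h at room temperature, following 16 h exposure of VDR-bla cells to test compound plus 3 nM (final) 1alpha,25-dihydroxyvitamin D3 agonist at 37C.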
Chain of Vitamin D3 receptor (Homo sapiens) (P11473 whole entry, looked up): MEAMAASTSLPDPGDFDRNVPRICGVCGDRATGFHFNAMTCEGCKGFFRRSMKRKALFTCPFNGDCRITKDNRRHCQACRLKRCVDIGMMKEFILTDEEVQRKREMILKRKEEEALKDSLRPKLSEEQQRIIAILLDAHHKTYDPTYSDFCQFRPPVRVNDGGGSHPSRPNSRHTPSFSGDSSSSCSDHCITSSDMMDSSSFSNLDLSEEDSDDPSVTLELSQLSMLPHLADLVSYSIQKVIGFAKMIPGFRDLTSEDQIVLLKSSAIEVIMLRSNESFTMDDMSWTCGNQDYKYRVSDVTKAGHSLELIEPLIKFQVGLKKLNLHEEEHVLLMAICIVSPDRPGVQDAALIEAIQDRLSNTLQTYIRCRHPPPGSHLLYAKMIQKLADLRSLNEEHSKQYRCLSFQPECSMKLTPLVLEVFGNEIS

Assay [8] can be described thus: qHTS assay to identify small molecule agonists of the vitamin D receptor (VDR) signaling pathway - cell viability counter screen (AID 743224). Note: nearly all actives have a fitted effect of over 50% in size. Note: potency is the fitted concentration of half-maximal effect. Summed up: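 Counter screen for cytotoxicity: VDR-bla cells at 2,000 cells/well, 16 h compound exposure, then CellTiter-Glo luminescence after the beta-lactamase measurement.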
Assay [9] is described as follows: qHTS assay to identify small molecule agonists of the NFkB signaling pathway - cell viability counter screen (AID 1159515; calls by dose curve; note: nearly all actives have a fitted effect of over 55% in size; note: potency is the fitted concentration of half-maximal effect). Summed up: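 Counter screen run alongside the NFkB-bla agonist assay: ME-180 reporter cells exposed to compounds for 5 hr, then lysed with CellTiter-Glo in the same wells. Luminescence, read after 30 min, reflects viable cells.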
Assay [10] is described as follows: qHTS assay to identify small molecule agonists of the endoplasmic reticulum stress response signaling pathway - cell viability counter screen (AID 1159517; calls by dose curve; note: nearly all actives have a fitted effect of over 50% in size; note: potency is the fitted concentration of half-maximal effect). The method in brief:
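In parallel with the ESRE reporter read, cytotoxicity was scored by CellTiter-Glo luminescence (30 min, room temperature) on HeLa ESRE-bla cells dosed for 5 hr.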

Assay [11] can be described thus: qHTS assay to identify small molecule antagonists of the retinoid-related orphan receptor gamma (ROR-gamma) signaling pathway - cell viability counter screen (AID 1159520). Note: nearly all actives have a fitted effect of over 50% in size. Note: potency is the fitted concentration of half-maximal effect. The method in brief: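 Tet-on ROR gamma CHO cells were given compounds for 2 hr, then doxycycline hyclate at 1 uM final, and incubated 16 hr at 37 C. Viability was measured as ATP content by CellTiter-Glo luminescence.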

The nature of assay [12]: qHTS assay to identify small molecule agonists of the AP-1 signaling pathway - cell viability counter screen (AID 1159525; calls by dose curve; note: nearly all actives have a fitted effect of over 55% in size; note: potency is the fitted concentration of half-maximal effect). Summed up:
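Same-well cytotoxicity counter screen of the Tox21 10K library in ME-180 cells. The readout is ATP-dependent luminescence after 5 h compound treatment. Data are normalised to DMSO and tetra n-octyl ammonium bromide controls.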

For assay [13], the target named is Retinoic acid receptor RXR-alpha (Homo sapiens) (UniProt P19793). The experiment in a line: qHTS assay to identify small molecule agonists of the RXR signaling pathway (AID 1159527; calls by dose curve; note: nearly all actives have a fitted effect of over 35% in size). The method in brief: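 Agonist mode; 9-cis retinoic acid positive control. HEK 293T UAS-bla reporter cells, 2% charcoal-stripped FBS, 16 hr compound exposure at 37 C/5% CO2. LiveBLAzer B/G FRET substrate 2 hr RT; ex 405, em 460/530 nm.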
Chain of Retinoic acid receptor RXR-alpha (Homo sapiens) (P19793 whole entry, looked up): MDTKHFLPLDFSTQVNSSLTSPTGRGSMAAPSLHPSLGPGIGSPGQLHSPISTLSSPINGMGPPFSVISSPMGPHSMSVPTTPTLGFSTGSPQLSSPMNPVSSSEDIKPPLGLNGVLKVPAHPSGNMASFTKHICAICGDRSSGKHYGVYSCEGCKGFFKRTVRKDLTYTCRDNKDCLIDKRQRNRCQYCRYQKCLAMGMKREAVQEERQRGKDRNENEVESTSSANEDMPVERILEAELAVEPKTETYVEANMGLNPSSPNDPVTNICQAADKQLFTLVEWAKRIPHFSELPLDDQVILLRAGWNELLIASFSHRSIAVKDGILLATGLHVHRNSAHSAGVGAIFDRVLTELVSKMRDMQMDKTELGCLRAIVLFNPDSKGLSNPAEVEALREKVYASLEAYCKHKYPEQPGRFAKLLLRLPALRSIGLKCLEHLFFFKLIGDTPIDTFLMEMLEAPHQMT

The nature of assay [14]: qHTS assay to identify small molecule agonists of the RXR signaling pathway - cell viability counter screen (AID 1159529). Note: nearly all actives have a fitted effect of over 50% in size. Note: potency is the fitted concentration of half-maximal effect. Summed up: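 Luminescence from CellTiter-Glo (30 min, RT) measured viability in the same wells as the beta-lactamase reporter readout. Cells: GeneBLAzer RXR-alpha HEK 293T, 2% charcoal-stripped FBS. Compound exposure 16 hr, 37 C.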
Assay [15] can be described thus: qHTS assay to identify small molecule antagonists of the peroxisome proliferator-activated receptor delta (PPARd) signaling pathway - cell viability counter screen (AID 743213). Note: nearly all actives have a fitted effect of over 50% in size. Note: potency is the fitted concentration of half-maximal effect. The method in brief:
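PPARd-bla HEK293H cells were treated with compounds plus agonist L165041 (300 nM final) for 17 h at 37 C. Viability was then read in the same wells by CellTiter-Glo luminescence after 30 min at room temperature.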

For assay [16], the target named is Vitamin D3 receptor (Homo sapiens) (UniProt P11473). The experiment in a line: qHTS assay to identify small molecule agonists of the vitamin D receptor (VDR) signaling pathway (AID 743222; calls by dose curve). The method in brief:
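Using LiveBLAzer B/G FRET detection, agonism was scored in VDR-bla cells exposed overnight (16 h, 37C) to DMSO-dissolved compounds; substrate incubation was 2 h at room temperature.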

Assay [17] in a line: qHTS assay to identify small molecule antagonists of the vitamin D receptor (VDR) signaling pathway - cell viability counter screen (AID 743225). Note: nearly all actives have a fitted effect of over 50% in size. Note: potency is the fitted concentration of half-maximal effect. The method in brief:
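Viability counter screen run in the same wells as the beta-lactamase reporter assay: HEK 293T VDR-UAS-bla cells, 16 h compound exposure at 37C with 3 nM (final) 1-alpha,25-dihydroxyvitamin D3. CellTiter-Glo luminescence, 30 min, room temperature.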

The nature of assay [18]: qHTS assay to identify small molecule agonists of the endoplasmic reticulum stress response signaling pathway (AID 1159516; active = well fitted activation curve with a large enough effect in the signal ratio in the repeat runs, not every such curve was filed as active; the % refers to the signal ratio). The method in brief:
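For this screen, HeLa cells stably carrying beta-lactamase under the ER stress response element received test compounds, positive controls or DMSO for 5 hr at 37 C; B/G FRET substrate was then added and dual-wavelength emission recorded.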

In assay [19] the target is Nuclear receptor ROR-gamma (Homo sapiens) (UniProt P51449). The experiment in a line: qHTS assay to identify small molecule antagonists of the retinoid-related orphan receptor gamma (ROR-gamma) signaling pathway (AID 1159521; note: nearly all actives have a fitted effect of over 50% in size; note: potency is the fitted concentration of half-maximal effect). The method in brief:
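Luminescence readout (ONE-Glo, 30 min RT) after 16 h doxycycline induction; loss of signal scored as antagonism. CHO cells with TET-inducible RORγ and RORE-LUC reporter; compounds added 2 h before 1 uM final doxycycline.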

Assay [20] can be described thus: qHTS assay to identify small molecule agonists of the AP-1 signaling pathway (AID 1159526; calls by dose curve).

Chain of Peroxisome proliferator-activated receptor delta (Homo sapiens) (Q03181 whole entry, looked up): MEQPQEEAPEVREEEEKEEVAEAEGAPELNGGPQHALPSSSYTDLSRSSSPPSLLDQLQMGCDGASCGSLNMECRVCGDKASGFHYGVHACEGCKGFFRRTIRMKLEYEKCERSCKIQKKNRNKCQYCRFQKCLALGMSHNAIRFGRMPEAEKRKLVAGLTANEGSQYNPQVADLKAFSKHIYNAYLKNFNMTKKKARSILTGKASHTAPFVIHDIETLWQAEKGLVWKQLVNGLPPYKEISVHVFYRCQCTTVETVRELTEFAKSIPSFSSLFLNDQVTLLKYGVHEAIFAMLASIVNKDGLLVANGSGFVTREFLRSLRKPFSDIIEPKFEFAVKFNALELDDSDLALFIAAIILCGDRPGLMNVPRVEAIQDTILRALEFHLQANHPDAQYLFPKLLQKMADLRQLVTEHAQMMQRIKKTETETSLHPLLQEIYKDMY

Take `Cc1ccc(S(=O)(=O)Oc2ccc(N=Nc3ccc(-c4ccc(N=Nc5c(O)ccc6cc(S(=O)(=O)O)cc(S(=O)(=O)O)c56)c(C)c4)cc3C)cc2)cc1`: the Potency entry in assay [1], in assay [2], in assay [3], in [4], in [5] and in [6] was “inactive” each time. Moreover, the Potency entry in assay [7], in [8], in assay [9], in [10], in assay [11] and in [12] was “inactive” in each case. Moreover, the Potency result in assay [13] and in assay [14] was “inactive” in each case.
As to `COc1ccc(COC(C)=O)cc1`, the Potency result in assay [1], in [15], in assay [2], in [3], in assay [4] and in assay [5] was “inactive” in each case. Also, the Potency entry in assay [6], in assay [16], in assay [7], in assay [8], in assay [17] and in [10] was “inactive” in each case. Further, the Potency result in [11], in assay [19], in assay [12], in [20], in [13] and in assay [14] was “inactive” each time. Moreover, the compound was classed as inactive in [18].
With `Nc1nc(=S)c2[nH]cnc2[nH]1`, the Potency entry in assay [4], in assay [6], in [9], in assay [10], in [12] and in [20] was “inactive” in each case. Also, the Potency in assay [8] is 1.74 µM (active) and 3.35 µM (active); in [19], 26.6 µM (active) and inactive.
In the case of `c1cc(C(c2ccc(OCC3CO3)cc2)C(c2ccc(OCC3CO3)cc2)c2ccc(OCC3CO3)cc2)ccc1OCC1CO1` (centres undefined), the Potency result in [15], in assay [6], in [8], in [9], in assay [10] and in assay [11] was “inactive” in each case. In addition, the Potency entry in assay [12] and in assay [14] was “inactive” each time.
As to `Cc1cc(C2(c3cc(C)c(O)cc3C)OS(=O)(=O)c3ccccc32)c(C)cc1O`, the Potency entry in assay [15], in assay [4], in assay [6], in assay [8], in assay [17] and in [9] was “inactive” throughout. Further, the Potency result in assay [11], in assay [19], in [12] and in assay [20] was “inactive” in each case. Besides, the compound was classed as inactive in [18].
On to `O=Nc1ccc(Nc2ccccc2)cc1`, for which the Potency is 49 µM (active) in [15]; 30.9 µM (active) in assay [2]; 55.3 µM (active) and 54.9 µM (active) in assay [4]; 39.1 µM (active) in assay [6]; 17.5 µM (active) and 49 µM (active) in assay [8]; 19.4 µM (active) and 15.4 µM (active) in assay [11]. For the same compound, the Potency in [19] is 7.74 µM (active) and 10.9 µM (active). The Potency entry in assay [16], in [9] and in assay [12] was “inactive” in each case. In [18], the outcome was inactive.
Consider `Cc1cc(Cc2cc(C)cc(C(C)(C)C)c2O)c(O)c(C(C)(C)C)c1`, for which the Potency result in [1], in [5], in assay [6] and in assay [16] was “inactive” throughout. The Potency in assay [15] is 13.9 µM (active) and 15.5 µM (active); in assay [4], 21.9 µM (active); in assay [8], 9.82 µM (active) and 13.8 µM (active); in [17], 19.6 µM (active) and 19.5 µM (active); in assay [9], 11 µM (active) and 17.4 µM (active); in assay [10] it was 17.5 µM (active) and 21.9 µM (active). Also, the Potency in assay [11] is 21.8 µM (active) and 30.6 µM (active); in [19], 19.4 µM (active) and 27.3 µM (active); in [12], 11 µM (active) and 13.8 µM (active); in [14], 12.4 µM (active) and 21.9 µM (active).
`NC(=Nc1ccccc1)Nc1ccccc1`: the Potency entry in assay [1], in assay [2], in assay [4], in assay [6], in assay [8] and in [9] was “inactive” each time. In addition, the Potency result in assay [10], in [11], in assay [19], in assay [12] and in assay [14] was “inactive” each time.
As to `CCN(CC)CCOc1ccc(/C(=C(\Cl)c2ccccc2)c2ccccc2)cc1`, the Potency in assay [15] was 39.7 µM (active); in [4] it was 35.4 µM (active) and 26.6 µM (active); in assay [7] it was 31.6 µM (active); in [8] it was 19.9 µM (active) and 26.6 µM (active); in assay [17], 22.3 µM (active) and 21.3 µM (active); in assay [9] it was 44.6 µM (active) and 23.9 µM (active). The Potency is 31.3 µM (active) in assay [11]; 19.7 µM (active) and 26.6 µM (active) in assay [19]; 17.7 µM (active) in [12]; 15.8 µM (active) and 10.7 µM (active) in assay [14]. The Potency entry in assay [3], in assay [5] and in [16] was “inactive” in each case.
